Measured values from PubChem BioAssay.

Columns and labels:
[1] = molecular target: Tumor necrosis factor receptor superfamily member 10B (Homo sapiens) (UniProt O14763); assay: caspase-8 TRAIL sensitization, hit retest, confirmation, cell-based, NB7+caspase-8, with/without TRAIL, luminescence panel (AID 651596); conditions: NB7 neuroblastoma + caspase-8, TRAIL sensitization, luminescence viability, with TRAIL, mean of runs, at 10 µM, stronger effect = higher value
[2] = as above; conditions: NB7 neuroblastoma + caspase-8, without TRAIL, luminescence viability, without TRAIL, mean of runs, at 10 µM

Sequence of Tumor necrosis factor receptor superfamily member 10B (Homo sapiens) (O14763 whole entry, looked up): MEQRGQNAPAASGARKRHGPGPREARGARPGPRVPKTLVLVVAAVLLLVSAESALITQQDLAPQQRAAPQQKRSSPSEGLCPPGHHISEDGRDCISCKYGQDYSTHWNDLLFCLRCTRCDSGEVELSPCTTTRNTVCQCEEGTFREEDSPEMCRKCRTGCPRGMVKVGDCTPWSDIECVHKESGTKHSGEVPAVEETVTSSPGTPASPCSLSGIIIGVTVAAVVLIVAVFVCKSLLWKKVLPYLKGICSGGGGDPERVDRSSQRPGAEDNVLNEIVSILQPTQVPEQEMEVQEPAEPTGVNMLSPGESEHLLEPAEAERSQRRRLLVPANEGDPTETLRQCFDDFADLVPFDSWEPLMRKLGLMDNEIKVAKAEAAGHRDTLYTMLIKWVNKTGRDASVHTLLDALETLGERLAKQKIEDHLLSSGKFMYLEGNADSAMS

SMILES | activity [1] [%] | activity [2] [%]
CC(C)(C)C(=O)Nc1ccc(-c2cn3ccsc3n2)cc1 | 95.7 | 95.8
COc1ccc(C(=O)NCc2cn3cccc(C)c3n2)cc1OC | 4.08 | 3.77
Cc1nn(-c2ccccc2)c(C)c1/C=N/NC(=O)c1cc(C23CC4CC(CC(C4)C2)C3)[nH]n1 | 74.1 | 60
COc1cccc(NC(=O)Nc2nc(-c3ccc(OC)c(OC)c3)cs2)c1 | 98.5 | 99.2
CN(C)c1ccc(C=Nc2ccccc2C(N)=O)cc1 | 85.3 | 86.5
Cc1ccc(-n2[nH]c(C)c(C=Nc3ccc4[nH]c(=O)[nH]c4c3)c2=O)cc1C | 51.4 | 41.5
COc1ccc(/C=C(\C#N)C(=O)OCC(=O)Nc2ccc(-c3nc4ccc(C)cc4s3)cc2)cc1 | 42.9 | 27.9
COc1ccc(-c2cc3ccccc3c(=O)o2)cc1 | 49.4 | 56.6
CN(C)c1ccc(/C=N/NC(=O)c2ccco2)cc1 | 50.2 | 31.4
COc1ccc2cc(CNCCOCCOCCNCc3ccc4cc(OC)ccc4c3)ccc2c1 | -7.05 | -2.75
Cc1ccc(S(=O)(=O)N2C[C@H]3[C@H]4C(=O)N(C5CCCCC5)C(=O)[C@H]4CC(=O)[C@H]3[C@@H]2c2cccc3ccccc23)cc1 | -8.53 | -13.6
CC(C)c1ccc2c(c1)CC[C@H]1[C@](C)(CN)CCC[C@]21C | 33.8 | 97.2
O=C(CSc1nnc(-c2ccccc2Cl)o1)Nc1ccccn1 | 68.8 | 74
O=C(/C=C/Nc1ccc(F)cc1)c1cccs1 | 69.7 | 65
O=C(Nc1ccc2c(c1)OCCO2)c1ccccn1 | 75.8 | 69.1
